A short description of assay [1]: StAR promoter reporter inhibitors, counter-screen for LRH-1 inverse agonist project, cell-based, luminescence, high throughput (AID 651611; in the data active means inhibition above about 28%). To be noted: StAR promoter luciferase reporter counterscreen, at 3.6 µM, hits give high values.
The target of assay [2] is Nuclear receptor subfamily 5 group A member 2 (Homo sapiens) (UniProt O00482). Description: NR5A2 activity suppression in reporter cells – cell-based, luminescence, confirmation (AID 651613; in the data active means inhibition above about 42%;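 further: HEK293T cells co-transfected with LRH-1 and StAR promoter luciferase reporter; 0% = vehicle wells and 100% = parental cells lacking receptor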). The settings on record: cell-based LRH-1 luciferase reporter, inverse agonism; at 3.6 µM; hits give high values.
Nuclear receptor subfamily 5 group A member 2 (Homo sapiens), sequence (O00482 whole entry, looked up): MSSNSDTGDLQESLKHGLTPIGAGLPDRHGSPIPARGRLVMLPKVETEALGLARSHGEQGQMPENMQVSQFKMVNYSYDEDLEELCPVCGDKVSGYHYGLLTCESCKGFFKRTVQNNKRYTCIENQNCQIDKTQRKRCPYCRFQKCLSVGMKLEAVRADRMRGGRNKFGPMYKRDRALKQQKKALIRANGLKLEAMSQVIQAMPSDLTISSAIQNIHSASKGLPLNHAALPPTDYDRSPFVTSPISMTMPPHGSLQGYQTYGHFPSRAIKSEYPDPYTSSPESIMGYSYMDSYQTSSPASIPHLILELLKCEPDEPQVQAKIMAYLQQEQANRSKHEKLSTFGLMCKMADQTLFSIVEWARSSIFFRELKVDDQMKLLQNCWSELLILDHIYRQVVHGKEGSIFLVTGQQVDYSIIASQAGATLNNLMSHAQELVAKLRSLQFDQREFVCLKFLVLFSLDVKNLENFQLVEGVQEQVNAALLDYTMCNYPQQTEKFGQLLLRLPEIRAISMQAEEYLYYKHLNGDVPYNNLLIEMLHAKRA
Assay [3] has as its target Steroidogenic factor 1 (Homo sapiens) (UniProt Q13285). Description: inverse agonism at SF1 nuclear receptor – cell-based, luminescence, high throughput, counter-screen for LRH-1 inverse agonist project (AID 651614; in the data active means inhibition above about 44%;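 further: cells cotransfected with StAR promoter reporter and SF1 expression vector; 0% = vehicle on cells with receptor and 100% = vehicle on cells lacking receptor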). The settings on record: cell-based SF1 luciferase reporter, at 3.6 µM, hits give high values.
Assay [4] is described as follows: compounds suppressing VP16-driven luciferase signal – cell-based, luminescence, high throughput, counter-screen for LRH-1 inverse agonist project (AID 651615). To be noted: Gal4-VP16 luciferase reporter cells, at 3.6 µM, hits give high values.

Values without a mark were called inactive. Activity calls are given as the source filed them. Unless noted, no stated cut-off is given here; in the data, active means inhibition above about 33%; inactive means the rest.

Steroidogenic factor 1 (Homo sapiens), sequence (Q13285 whole entry, looked up, the tested form may be a part): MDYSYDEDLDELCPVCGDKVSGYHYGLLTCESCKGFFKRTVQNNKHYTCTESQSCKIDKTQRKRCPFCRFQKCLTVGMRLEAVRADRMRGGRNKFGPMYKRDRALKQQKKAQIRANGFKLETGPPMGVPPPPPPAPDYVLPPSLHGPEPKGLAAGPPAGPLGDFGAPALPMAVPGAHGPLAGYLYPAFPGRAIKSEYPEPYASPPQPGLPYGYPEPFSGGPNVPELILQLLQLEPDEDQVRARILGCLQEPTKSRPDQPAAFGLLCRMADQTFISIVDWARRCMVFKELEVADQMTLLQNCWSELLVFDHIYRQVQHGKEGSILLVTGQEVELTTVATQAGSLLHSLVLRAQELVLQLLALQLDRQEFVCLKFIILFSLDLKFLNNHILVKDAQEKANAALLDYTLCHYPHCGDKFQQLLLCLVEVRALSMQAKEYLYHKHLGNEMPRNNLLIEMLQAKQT

Take `CCCCCCCN(C(=O)CCl)c1ccccc1C`: the inhibition in assay [1] was 21%; in assay [2] it was 49.9% (active); in assay [3], 42.9% (active); in assay [4] it was -8.25%.
For `NC(=S)N/N=C/c1ccc(C(F)(F)F)cc1` the same measures were -1.87%, 48.1% (active), 44.6% (active) and 9.68%.
For `COc1ccc(NC(=O)CS(=O)(=O)c2ccc(C)cc2)c(OC)c1` the same measures were 17%, 53.1% (active), 56% (active) and -1.68%.
For `NC(=O)C1CCN(C(=O)COc2ccc3c4c(c(=O)oc3c2)CCC4)CC1` the same measures were 5.21%, 42.7% (active), 36.4% and -10.9%.
As to `NC(=S)N/N=C/c1ccc([N+](=O)[O-])cc1`, the inhibition in assay [1] was 6.27%; in assay [2], 42.7% (active); in assay [3], 39.8%; in assay [4], -3.22%.
The like results for `O=C(CCl)Nc1ccccc1C(=O)c1ccccc1` were, in that order, 1.14%, 48.4% (active), 50% (active) and -2.6%.
The like results for `O=C(CNc1cccc2ccccc12)N/N=C/c1ccc([N+](=O)[O-])o1` were, in that order, 27.6%, 56.1% (active), 56% (active) and 39.9% (active).
As to `COc1cc(CCNc2ccc3nnc(-c4ccccc4)n3n2)cc(OC)c1OC`, the inhibition in assay [1] is 50.7% (active); in assay [2], 37.5%; in assay [3], 28.6%; in assay [4] it was -65.1%.
Consider `COc1ccc(NC(=O)CSC2=NCCN2)cc1`, for which the inhibition in assay [1] was -2.78%; in assay [2], 31.3%; in assay [3], 15.1%; in assay [4], -3.5%.
Consider `O=C(COc1ccc(F)c(Cl)c1)Nc1ccc(N2CCOCC2)cc1`, for which the inhibition is 3.59% in assay [1], 36% in assay [2], 39% in assay [3] and 3.92% in assay [4].
The like results for `C=CCNc1sc(C(=O)c2ccccc2)c(N)c1C#N` were, in that order, 13.8%, 43.6% (active), 47.7% (active) and 6.37%.
As to `COc1cc2c(cc1OC)CN(C(=O)Cn1ccccc1=O)CC2`, the inhibition in assay [1] is 16.3%; in assay [2], 56.6% (active); in assay [3], 57.1% (active); in assay [4] it was 6.2%.
For `C=CC(=O)Nc1ccc(Br)cc1` the same measures were 20.7%, 41%, 51.4% (active) and -1.85%.
The like results for `O=[N+]([O-])c1ccc(/C=N/n2c(CO)nc3ccccc32)s1` were, in that order, 16.3%, 62.2% (active), 59.9% (active) and 2.51%.
The like results for `C/C(=N\NC(N)=S)c1ccc(Cl)s1` were, in that order, 16.8%, 55.8% (active), 35.5% and 21.2%.
As for `COc1ccc(C2=CC(=O)OC3(CCCC3)O2)cc1`, the inhibition was 15% in assay [1], 60.5% (active) in assay [2], 54.5% (active) in assay [3] and -0.06% in assay [4].
Turning to `OC[C@@H]1CN(Cc2ccc(-c3ccccc3)cc2)C[C@H](n2cnc3c(NCc4ccco4)ncnc32)O1`, the inhibition in assay [1] is 22.7%; in assay [2] it was 63.7% (active); in assay [3], 65% (active); in assay [4], 33.6% (active).
As to `COc1ccc(NC(=O)COC(=O)Cc2c[nH]c3ccccc23)cc1Cl`, the inhibition in assay [1] was 18.2%; in assay [2], 40.9%; in assay [3] it was 42.5%; in assay [4], -6.87%.
The like results for `NS(=O)(=O)c1ccc(O)c(NC(=O)c2ccc([N+](=O)[O-])o2)c1` were, in that order, 13.8%, 67.2% (active), 61.2% (active) and 2.28%.
The like results for `O=C(CCl)NCc1cc(-c2ccc(Cl)cc2)no1` were, in that order, 43.5% (active), 70.7% (active), 72.3% (active) and -3.6%.
The like results for `CCCCOCCCNc1ncnc2c1[nH]c1ccccc12` were, in that order, 13.1%, 50% (active), 53.6% (active) and 42.3% (active).
In the case of `COc1ccccc1-n1c(SCC(=O)Nc2ccc(Cl)cc2)nc(O)c(Cc2ccccc2)c1=O`, the inhibition is 16.2% in assay [1], 55.1% (active) in assay [2], 56% (active) in assay [3] and 0.94% in assay [4].
The like results for `O=[N+]([O-])c1ccc(N2CCCCC2)cc1N1CCOCC1` were, in that order, 18%, 54.3% (active), 54.9% (active) and -5.18%.
Take `CC[n+]1ccc(/C=C/c2ccc(N(C)C)cc2)c2ccccc21`: the inhibition is 77.7% (active) in assay [1], 110% (active) in assay [2], 94.1% (active) in assay [3] and 91.1% (active) in assay [4].
The like results for `C[C@H](CO)N1C[C@H](C)[C@H](CN(C)Cc2ccncc2)Oc2cc(-c3ccccc3F)ccc2S1(=O)=O` were, in that order, 12.8%, 64.6% (active), 64.6% (active) and 11.1%.
For `COc1cc(OC)cc(-c2oc3cccnc3c2C#CCCO)c1` the same measures were 2.16%, 60.8% (active), 54.2% (active) and -0.7%.
With `O=C(Nc1cccc(NC(=O)c2ccccc2Cl)c1)c1ccc([N+](=O)[O-])o1`, the inhibition in assay [1] was 33.1% (active); in assay [2] it was 58.8% (active); in assay [3], 66.8% (active); in assay [4] it was -5.43%.

(Values after PubChem BioAssay.)
